High-throughput results from PubChem.
Only some compounds are listed: those with a hit (about 6.2% of all), similar ones and a draw of the others.
HT1080 IDH1KD tx = qHTS for induction of synthetic lethality in tumor cells producing 2HG: qHTS for the HT-1080-IDH1KD cell line; HT-1080 IDH1 knockdown viability, ATP luminescence, 48 h; Potency, µM (titrated, usually from 46.1 µM), inactives show top-dose activity, negative = toxicity, actives largely listed as cytotoxic; 360,000 compounds, 2% hits;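 further: 0% = DMSO wells and -100% = cell-free medium wells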
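In this qHTS, HT-1080 cells depleted of IDH1 are exposed for 48 h at 37 °C to compound titrations. Toxicity is scored from CellTiter-Glo luminescence, with DMSO as full viability and medium alone as none.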
ATXN viability = Viability Counterscreen for Primary qHTS for Inhibitors of ATXN expression; S2 cells (HEK-293 line with an ATXN2-luciferase reporter) viability, CellTiter-Fluor protease fluorescence, 24 h; Potency, µM (top dose mostly 56.7 µM), hits mostly cytotoxic; 400,000 compounds, 0.49% hits; further: nearly all actives have a fitted effect of over 40% in size
KB-V1 cytotox = qHTS assay for MDR1-selective chemotherapeutics: Primary screen using the drug-selected MDR subline cells KB-V1 | KB-V1 MDR cells viability, CellTiter-Glo, 72 h | Potency, µM (titrated, usually from 46.1 µM), most hits filed as cytotoxic | 400,000 compounds, 3.4% hits | AID 1347076, 2019; further: on the % scale 0 is the no-effect control and ±100 the full control effect; nearly all actives have a fitted effect of over 60% in size
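Cytotoxicity toward P-gp-expressing KB-V1 cells was determined as loss of CellTiter-Glo luminescence after 72 h at 37 degrees C. Compounds were tested in quantitative HTS format across a concentration range, with curves fitted to normalized data.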
ATXN2 expr inh = Primary qHTS for Inhibitors of ATXN expression | HEK-293 ATXN2-luciferase reporter, luminescence, 24 h | AID 1745845, 2022 | 360,000 compounds, 0.72% hits | Potency, µM (highest dose often 57 µM), without a hit: at the top dose activity change, negative = inhibition, most hits filed as inhibitors; further: on the % scale 0 is the no-effect control and ±100 the full control effect; nearly all actives have a fitted effect of over 55% in size
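ATXN2-luciferase reporter cells (luciferase flanked by upstream and downstream ATXN2 gene portions) were treated 24 h at 37 °C with compounds at up to 57 uM. SteadyGlo luminescence gave expression; GF-AFC fluorescence gave viability.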
KB-3-1 tox = qHTS assay for MDR1-selective chemotherapeutics: Primary screen using the parental adenocarcinoma cell KB-3-1; 400,000 compounds, 1.4% hits; AID 1347075, 2019; KB-3-1 viability, CellTiter-Glo ATP luminescence, 72 h; Potency, µM (top dose mostly 46.1 µM), usual class: cytotoxic; further: on the % scale 0 is the no-effect control and ±100 the full control effect; nearly all actives have a fitted effect of over 60% in size
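Screening of KB-3-1 cells (DMEM, 10% FBS, phenol-red free) ran from lowest to highest compound concentration; after 72 h at 37 °C viability was read luminescently and curves fitted.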
HT1080-NT tox = qHTS for induction of synthetic lethality in tumor cells producing 2HG: qHTS for the HT-1080-NT fibrosarcoma cell line | HT-1080-NT fibrosarcoma viability, CellTiter-Glo ATP luminescence, 48 h | Potency, µM (top dose mostly 46.1 µM), for the others: at the highest dose activity, negative = less viability, hits mostly cytotoxic | 360,000 compounds, 1.6% hits | AID 686970, 2013;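 further: NT is the 2HG producing partner of a matched IDH1 knockdown line; 0% = DMSO-treated cells and -100% = media-only wells without cells; nearly all actives have a fitted effect of over 55% in size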
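HT-1080-NT fibrosarcoma cells (2HG-overproducing), 750 cells/well in RPMI with 5% FBS, dosed after 2 h and incubated 48 h at 37C. CellTiter-Glo luminescence normalized to DMSO and no-cell wells; concentration-response curves fitted and classed.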
Active calls of the source: *; i = inactive; ? = inconclusive; / = not tested or not shown; [ ] = remark or other dose. The call rests on the fitted dose curve; in most records, active means well fitted curve in the direction sought with a large enough effect; inconclusive means small, poorly fitted or top-dose-only effect, or another doubt; inactive means no such curve, though single readings can be large; an effect the other way counts as inactive or inconclusive. Potency means the concentration at half of the fitted maximal effect.

SMILES | HT1080 IDH1KD tx | ATXN viability | KB-V1 cytotox | ATXN2 expr inh | KB-3-1 tox | HT1080-NT tox
CC(=O)O[C@H]1CC[C@@]2(C)C(CCC3C2CC[C@]2(C)OC(=O)CCC32)C1 (some centres not stated) | 6% | i | i | 5% | i | -3%
CCC(c1nnnn1-c1ccc2c(c1)OCCO2)N1CCN(c2ccc(OC)cc2)CC1 (configuration not stated) | -29% | i | 16µM* | -17% | ? | -2%
CCn1nc(C)c(NS(=O)(=O)c2ccc(C)cc2)c1C | -4% | i | 16µM* | -8% | ? | -24%
COc1ccc(CNC(=O)c2cc3c(s2)-c2c(C)cccc2OC3)cc1 | / | i | i | -35% | i | /
Cc1cccc(NC(=O)Cc2nnc(NC(=O)Nc3ccccc3F)s2)c1 | 2% | i | ? | / | i | 4%
CCc1c(-c2ccccc2OC)ncn1Cc1cccc(-c2ccccc2)c1 | 8.2µM* | / | ? | / | 13µM* | 15µM*
COc1ccc(C(=O)Nc2ccccc2C(=O)N/N=C/c2cccc3ccccc23)cc1 | 18µM* | i | ? | -18% | ? | 18µM*
CCC(=O)NC(c1ccco1)c1cc(Br)c2cccnc2c1O (configuration not stated) | / | ? | i | 5µM* | i | /
O=C1c2cccc(OCC(=O)N3CCCc4ccccc43)c2CCN1Cc1ccc(Br)cc1 | ? | ? | 18µM* | ? | 18µM* | -27%
COCCCN1C(=O)c2[nH]nc(-c3ccccc3O)c2C1c1cccc(Cl)c1 (configuration not stated) | ? | ? | 21µM* | -16% | 8.2µM* | 26µM*
O=C(COC(=O)C12CC3CC(CC(O)(C3)C1)C2)Nc1cccc(Br)c1 | 0% | ? | i | 6% | i | 1%
N#CC1=C(N)Oc2c(ccc3ccccc23)C1c1cccs1 (configuration not stated) | 1.3µM* | ? | 5µM* | 45% | 0.89µM* | 2µM*
COc1ccccc1/C=C/c1nc2ccccc2[nH]1 | / | / | i | / | i | /
CCOC(=O)C1CCN(C(=O)Cn2c(=O)oc3cc(S(=O)(=O)N4CCC(C)CC4)ccc32)CC1 | / | i | i | -1% | i | /
COc1ccc(-n2cc3ccc([N+](=O)[O-])cc3n2)cc1 | -11% | ? | ? | -12% | 5.8µM* | -9%
CCCNC(=O)c1ccc2c(c1)N=C(C)c1c(C)ccc(C)c1S2 | / | ? | ? | -7% | 0.82µM* | /
COc1ccccc1N1CCN(C(=O)c2oc3ccccc3c2N)CC1 | / | ? | i | 0% | i | /
N=c1c2c(-c3ccccc3)c(-c3ccccc3)n(Cc3ccco3)c2ncn1Cc1ccccc1 | 0% | i | i | -24% | i | 4%
CC(=O)c1c(N2CCN(Cc3ccccc3)CC2)nc(=S)n(Cc2ccccc2)c1C | -2% | i | 2.9µM* | -11% | ? | -3%
COc1cc(CNC2CCCC2)cc(Cl)c1OCc1ccc(F)cc1 | 21µM* | ? | ? | ? | ? | 16µM*
FC(F)(F)c1cccc(N2CCN(C(=S)NC3CCCCC3)CC2)c1 | ? | ? | 21µM* | ? | ? | -27%
COc1ccccc1C1CN(Cc2cccc(OCCO)c2)Cc2ccccc2O1 (configuration not stated) | / | i | / | / | / | /
COc1cc(Cl)c(C)cc1NC(=O)CCCN1C(=O)C(c2ccccc2)Oc2cccnc21 (configuration not stated) | / | ? | i | -25% | i | /
COc1ccccc1N1CC(C(=O)OCC(=O)Nc2c(C)cccc2C)CC1=O (configuration not stated) | 11% | i | ? | 15% | i | 14%
O=C(/C=C/c1cccs1)Nc1nc(-c2ccccc2)cs1 | ? | ? | 15µM* | -33% | ? | ?
SMILES | HT1080 IDH1KD tx | ATXN viability | KB-V1 cytotox | ATXN2 expr inh | KB-3-1 tox | HT1080-NT tox
CCCCn1c(SCC(=O)Nc2ccc3c(c2)OCO3)nc2c1c(=O)n(C)c(=O)n2C | -13% | i | 5.8µM* | -27% | 21µM* | 8%
Cc1nn(C(C)(C)C)c(OC(=O)c2ccc3c(c2)OCO3)c1S(=O)(=O)c1ccccc1 | ? | i | i | -8% | i | 21µM*
CC(=O)N1N=C(c2ccc(Cl)cc2)CC1c1ccc([N+](=O)[O-])cc1 (configuration not stated) | 6% | i | i | 4% | i | 1%
N#Cc1nc(-c2ccc(OCc3ccccc3)cc2)oc1NCc1ccco1 | -12% | i | i | 0% | i | -3%
CCN(N=O)c1ccc(C=C2C=Cc3ccccc32)cc1 | 11% | i | 21µM* | 59% | i | 7%
Cc1cccc(NC(=O)c2nc[nH]c2C(=O)NCCCCCNC(=O)OC(C)(C)C)c1 | ? | / | ? | ? | ? | 26µM*
CC(C)N(C(=O)[C@H]1C[C@H](CC(=O)NCCCN(C)C)C(=O)N2CCc3c([nH]c4cc(-c5ccco5)ccc34)[C@]12C)C(C)C | ? | 32µM* | i | ? | i | ?
O=C(Cn1cnc2sc(-c3ccccc3)cc2c1=O)NCc1ccccc1 | 6.3µM* | i | i | -28% | 7.3µM* | 7.9µM*
Cc1c(C(=O)Nc2nnc(C(F)(F)F)s2)oc2ccccc12 | -2% | i | 18µM* | -18% | i | -14%
Cc1ccc(N2CC(C(=O)Nc3nc4ccc(S(C)(=O)=O)cc4s3)CC2=O)cc1 (configuration not stated) | -9% | i | 6.5µM* | 3% | ? | 0%
NC1=N[C@@]2(c3cc(NC(=O)c4ccc(F)cn4)ccc3F)COC[C@@H]2CS1 | / | / | / | 32% | / | /
Cc1ccc(C(=O)c2c3ccc([N+](=O)[O-])cc3[n+]([O-])n2CCCC(N)=O)cc1 | -20% | ? | i | ? | ? | -3%
COc1ccc(-c2nc3cc(C)ccc3cc2CN(C(=O)c2cc(C)nn2C)C2CC2)cc1OC | / | i | / | / | / | /
Fc1ccccc1NC(=S)N/N=C/c1ccccc1Br | 7.1µM* | i | i | 67% | i | 7.1µM*
CCn1cc([N+](=O)[O-])c(C(=O)N2N=C(c3cccc4ccccc34)CC2c2ccccc2O)n1 (configuration not stated) | 18µM* | ? | i | ? | i | ?
COCCC1CCCCN1Cc1nc(N2CCCC2)c2cc(OC)c(OC)cc2n1 (configuration not stated) | / | i | / | / | / | /
C=CCn1c2ccccc2c2nnc(SCC(=O)NC(C(=O)OC)C(C)C)nc21 (configuration not stated) | -7% | i | 8.2µM* | 1% | i | -10%
COc1ccc(C(=O)Nc2ccccc2C(N)=O)cc1 | -16% | i | i | 69% | ? | -3%
